Source: PubChem BioAssay
PME-1 inh – PME-1 (human) inhibition; inhibition, % at 5.9 µM; recombinant PME-1, FP-Rh probe fluorescence polarization; 0.53% of 320,000 active;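 active means inhibition above the campaign mean of all compounds plus 3 SD, cut at about 26% in these data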;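 further: competitive labeling of PME-1 active site by serine hydrolase directed probe; 0% = PME-1 with DMSO and 100% = wells lacking PME-1 enzyme; inhibitors block probe labeling so polarization falls and inhibition rises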
LYPLA1 counter – LYPLA1 (human) inhibition in PME1 counter-screen | O75608 | recombinant LYPLA1, FP-Rh probe fluorescence polarization | inhibition, % at 5.9 µM | 0.16% of 320,000 active | AID 2174;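 active means inhibition above the mean of all tested compounds plus 3 SD, set per campaign, cut at about 14% in these data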;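 further: inhibitors block serine hydrolase probe labeling of LYPLA1 so polarization falls; 0% = enzyme with DMSO and 100% = wells lacking LYPLA1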
LYPLA2 inh – counter-screen for PME1 inhibitors: inhibitors of human LYPLA2. O95372. recombinant LYPLA2, FP-Rh probe fluorescence polarization. inhibition, % at 5.9 µM. 0.38% of 320,000 active. AID 2177;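 active means inhibition above the screen-wide mean plus 3 SD, limit set per campaign, cut at about 26% in these data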;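 further: 0% = LYPLA2 with DMSO and 100% = wells lacking LYPLA2 enzyme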
Target sequence (O95372 whole entry, looked up): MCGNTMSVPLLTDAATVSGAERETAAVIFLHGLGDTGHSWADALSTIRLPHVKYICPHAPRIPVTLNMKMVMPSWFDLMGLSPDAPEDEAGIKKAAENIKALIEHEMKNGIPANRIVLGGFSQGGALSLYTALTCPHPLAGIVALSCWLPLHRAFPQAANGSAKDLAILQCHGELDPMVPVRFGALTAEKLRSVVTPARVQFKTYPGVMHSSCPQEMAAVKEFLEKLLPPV
PP1 counter – blocks human PP1-alpha phosphatase, a PP5 counter-screen. P62136. purified PP1alpha, OMFP fluorescence. inhibition, % at 6.7 µM. 0.9% of 320,000 active;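 active means inhibition above the mean inhibition of all tested compounds plus 3 SD, computed separately for each screening campaign, cut at about 15% in these data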
Target sequence (P62136 whole entry, looked up): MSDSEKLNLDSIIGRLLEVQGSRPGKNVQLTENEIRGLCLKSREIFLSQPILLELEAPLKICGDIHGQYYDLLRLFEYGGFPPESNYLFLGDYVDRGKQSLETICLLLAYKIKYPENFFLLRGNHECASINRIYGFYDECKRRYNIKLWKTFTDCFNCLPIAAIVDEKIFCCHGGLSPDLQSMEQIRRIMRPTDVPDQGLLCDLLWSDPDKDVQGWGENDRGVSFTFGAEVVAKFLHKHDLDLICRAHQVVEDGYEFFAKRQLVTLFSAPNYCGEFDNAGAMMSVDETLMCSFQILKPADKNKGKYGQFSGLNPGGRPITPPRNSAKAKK
Fam108B counter – counter-screen for RBBP9 inhibitors: inhibitors of mouse Fam108B; inhibition, % at 9.51 µM; recombinant Fam108B, FP-Rh probe fluorescence polarization; 0.33% of 300,000 active;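 active means inhibition above the screen mean inhibition plus 3 SD, computed separately per campaign, cut at about 18% in these data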;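 further: inhibitors lower polarization as less probe binds the enzyme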
PP5 primary – blocks human protein phosphatase 5 activity; P53041; purified PP5c, OMFP substrate fluorescence; inhibition, % at 6.7 µM; 0.18% of 320,000 active; AID 1987;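 active means inhibition above the campaign's mean inhibition across all tested compounds plus 3 SD, cut at about 9.5% in these data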;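 further: 0% = DMSO only and 100% = 100 µM cantharidin control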
LYPLA2 conf – LYPLA2 (human) inhibition, confirmation counter-screen | shares compounds with LYPLA2 inh | recombinant LYPLA2, FP-Rh probe fluorescence polarization | inhibition, % at 5.9 µM | 72% of 1,100 active;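 active means mean inhibition across replicates above the hit cutoff set in the primary screen, cut at about 26% in these data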;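 further: blocked labeling of the enzyme by serine hydrolase FP-Rh probe lowers polarization; 0% = enzyme with DMSO and 100% = wells lacking LYPLA2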
LYPLA2 ABPP – inhibitors of human LYPLA2. AID 652029. shares compounds with LYPLA2 inh. 30% of 150 active. rhLYPLA2 in mouse brain proteome, gel ABPP FP-Rh. inhibition, % at 20 µM;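 active means inhibition of LYPLA2 enzyme probe labeling above about 50%, limit read from the data; inactive means inhibition below that limit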;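 further: loss of FP-Rh probe labeling of the LYPLA2 gel band measured as band density; 0% = DMSO only control band and 100% = blank gel background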
Starred values were filed as active, the others as inactive. Hits are enriched below; roughly 1.8% of the tested compounds scored in any of these assays.

How did O=C(Nc1cccc2ncccc12)c1ccc(Br)c([N+](=O)[O-])c1 do in these assays?
PME-1 inh: -3; LYPLA1 counter: -3; LYPLA2 inh: 33*; PP1 counter: 0; Fam108B counter: 1; PP5 primary: 0; LYPLA2 conf: 47*

How did COc1ccc(Oc2coc3cc(OC(=O)c4cccs4)ccc3c2=O)cc1 do in these assays?
PME-1 inh: -1; LYPLA1 counter: 4; LYPLA2 inh: 41*; PP1 counter: 13; Fam108B counter: -11; PP5 primary: 5; LYPLA2 conf: 46*

Results for CCCc1cc(=O)oc2cc(C)cc(OCC(=O)NCc3ccncc3)c12 ?
PME-1 inh: 1; LYPLA1 counter: 2; LYPLA2 inh: 2; PP1 counter: -2; Fam108B counter: -4; PP5 primary: 0

What do the screens show for `CCOC(=O)C(Cc1ccccc1)c1ccnc2ncnn12` (stereo unspecified)?
PME-1 inh: 9; LYPLA1 counter: 4; LYPLA2 inh: 35*; PP1 counter: 0; Fam108B counter: -4; PP5 primary: 0; LYPLA2 conf: 10

What do the screens show for `CSCCC(NC(=O)c1ccc([N+](=O)[O-])cc1Cl)C(=O)OCC(=O)NC1CCCC(C)C1C` (stereo unspecified)?
PME-1 inh: 2; LYPLA1 counter: -2; LYPLA2 inh: -5; PP1 counter: 0; Fam108B counter: -3; PP5 primary: 4

How did O=C(Nc1ccc(N2CCN(C(=O)c3ccc(Cl)cc3)CC2)cc1)c1cccnc1 do in these assays?
PME-1 inh: -1; LYPLA1 counter: 5; LYPLA2 inh: 48*; PP1 counter: -5; Fam108B counter: 0; PP5 primary: 1; LYPLA2 conf: 41*

Results for C/C(=N\NC(=O)CC1N=C(Cc2ccccc2)NNC1=O)c1ccccc1 (stereo unspecified) ?
PME-1 inh: 3; LYPLA1 counter: 4; LYPLA2 inh: 4; PP1 counter: -1; Fam108B counter: 1; PP5 primary: 0

What do the screens show for `COc1ccc(N2CCN(C(=O)CSc3ccc([N+](=O)[O-])cc3)CC2)cc1`?
PME-1 inh: -6; LYPLA1 counter: 2; LYPLA2 inh: 54*; PP1 counter: -1; Fam108B counter: -3; PP5 primary: -1; LYPLA2 conf: 49*

Results for Cc1cc(C(=O)COC(=O)c2ccc[nH]c2=O)c(C)n1-c1ccccc1F ?
PME-1 inh: 1; LYPLA1 counter: 1; LYPLA2 inh: 0; PP1 counter: 3; Fam108B counter: -1; PP5 primary: 0

How did CCCCCN(C(=O)CCC(=O)OCc1cc(C)ccc1C)c1c(N)n(CCCC)c(=O)[nH]c1=O do in these assays?
PME-1 inh: -2; LYPLA1 counter: 3; LYPLA2 inh: 6; PP1 counter: -3; Fam108B counter: 3; PP5 primary: 0

How did NC(=O)c1ccc(Oc2ccc3c(c2)CCC3)c([N+](=O)[O-])c1 do in these assays?
PME-1 inh: 17; LYPLA1 counter: -2; LYPLA2 inh: 30*; PP1 counter: 3; Fam108B counter: -1; PP5 primary: 6; LYPLA2 conf: 29*

Results for O=C1NC(=O)c2cc(Oc3ccc([N+](=O)[O-])cc3)ccc21 ?
PME-1 inh: 0; LYPLA1 counter: 1; LYPLA2 inh: 30*; PP1 counter: -4; Fam108B counter: -1; PP5 primary: 0; LYPLA2 conf: 36*

What do the screens show for `O=C(C[n+]1cccc(NC(=O)c2ccccc2)c1)c1ccc(NC(=O)c2ccccc2)cc1`?
PME-1 inh: 3; LYPLA1 counter: 0; LYPLA2 inh: 27*; PP1 counter: -1; Fam108B counter: -6; PP5 primary: 3; LYPLA2 conf: 19

How did O=C(O)c1ccc(CN2C(=O)c3ccc(Oc4ccc([N+](=O)[O-])cc4)cc3C2=O)cc1 do in these assays?
PME-1 inh: -5; LYPLA1 counter: -5; LYPLA2 inh: 59*; PP1 counter: -8; Fam108B counter: -4; PP5 primary: -4; LYPLA2 conf: 66*; LYPLA2 ABPP: 59*

How did O=C(COC(=O)c1ccc(F)cc1F)Nc1cccnc1Cl do in these assays?
PME-1 inh: 7; LYPLA1 counter: -1; LYPLA2 inh: -1; PP1 counter: 0; PP5 primary: -1

Results for O=S(=O)(c1ccccc1)[C@@]1(c2ccccc2)C[C@@H]2ON=C(c3cccc(-c4ccccc4)c3)[C@@H]2C1 ?
PME-1 inh: -10; LYPLA1 counter: -2; LYPLA2 inh: 1; PP1 counter: 2; Fam108B counter: -8; PP5 primary: 2

What do the screens show for `CC(=O)Nc1ccc(CN2CCN(c3cccc(C(F)(F)F)c3)CC2)cc1`?
PME-1 inh: 1; LYPLA1 counter: 5; LYPLA2 inh: 55*; PP1 counter: 4; Fam108B counter: -3; PP5 primary: -1; LYPLA2 conf: 58*; LYPLA2 ABPP: 17

What do the screens show for `CCn1c(=O)cc(OCC(=O)N2CCCC2)c2ccccc21`?
PME-1 inh: 2; LYPLA1 counter: 3; LYPLA2 inh: 1; PP1 counter: -1; Fam108B counter: -1; PP5 primary: 2

Results for COc1ccc2ccc(O)c(CN(C)CC(=O)Nc3ccccc3C(F)(F)F)c2c1 ?
PME-1 inh: 1; LYPLA1 counter: 2; LYPLA2 inh: -5; PP1 counter: -2; Fam108B counter: 2; PP5 primary: 1

What do the screens show for `C[n+]1c(/C=C/c2ccc(O)cc2)ccc2ccccc21`?
PME-1 inh: -12; LYPLA1 counter: -8; LYPLA2 inh: -7; PP1 counter: 6; Fam108B counter: -11; PP5 primary: 3

Results for CCC(=O)NC(=S)Nc1ccc(N2CCN(C(=O)c3ccc(Cl)cc3)CC2)cc1 ?
PME-1 inh: 8; LYPLA1 counter: 2; LYPLA2 inh: 29*; PP1 counter: -1; Fam108B counter: 4; PP5 primary: 2; LYPLA2 conf: 36*

What do the screens show for `COc1ccc(-c2cc(C(=O)N3CCN(c4ccc(F)cc4)CC3)no2)cc1OC`?
PME-1 inh: -5; LYPLA1 counter: 3; LYPLA2 inh: 39*; PP1 counter: -1; Fam108B counter: -1; PP5 primary: 4; LYPLA2 conf: 33*

Results for O=C(CCC(=O)N1CCN(c2ccc(C(F)(F)F)cn2)CC1)c1cccs1 ?
PME-1 inh: 4; LYPLA1 counter: 4; LYPLA2 inh: 32*; PP1 counter: -1; PP5 primary: -2; LYPLA2 conf: 25
